According to PubChem BioAssay (NCI):
“And” between values parts separate entries of the source, which are not always exact repeats. Equal entries are not always repeated. Compounds without any hit were thinned out: in the full panel of roughly 79,000, 15% have a hit. Where a structure was tested more than once in an assay, its records may differ in their call. The source made the active and inactive calls. Cut-off read from the data, not from the text of the source: active = growth inhibition above about 70%; inactive = the rest.

How the values were obtained:
[1] = NCI Yeast Anticancer Drug Screen. Data for the rad50 strain (AID 155);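 note: 0% = growth of vehicle-only cultures of the same strain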; settings: S. cerevisiae rad50 strain growth inhibition, stronger effect = higher value
How it was run: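 Vehicle-treated cultures provide the reference for the growth inhibition reported for compound-exposed, repair-deficient yeast.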

[2] = NCI Yeast Anticancer Drug Screen. Data for the mec2-1 strain (AID 157); settings: S. cerevisiae mec2-1 strain, stronger effect = higher value
How it was run: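 Mutant yeast (mec2-1) grown with compound; growth inhibition relative to vehicle control reported.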

[3] = NCI Yeast Anticancer Drug Screen. Data for the sgs1 mgt1 strain (AID 161);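 note: 0% = growth of cultures given vehicle only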; settings: S. cerevisiae sgs1 mgt1 strain, stronger effect = higher value
How it was run: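 Yeast cells carrying a defined DNA-repair defect were exposed to test compounds. Growth inhibition was measured relative to vehicle-treated controls.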

[4] = NCI Yeast Anticancer Drug Screen. Data for the cln2 rad14 strain (AID 165);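 note: 0% = growth equal to vehicle treated cultures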; settings: S. cerevisiae cln2 rad14 strain, stronger effect = higher value
How it was run: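 Readout is yeast growth inhibition versus vehicle-treated controls, using a strain with cln2 and rad14 alterations exposed to compound.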

[5] = NCI Yeast Anticancer Drug Screen. Data for the bub3 strain (AID 167); settings: S. cerevisiae bub3 mutant strain, stronger effect = higher value
How it was run: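 Mutant yeast screening strain plus compound; vehicle-treated cultures serve as the 0% inhibition reference.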

[6] = NCI Yeast Anticancer Drug Screen. Data for the mlh1 rad18 strain (AID 175); settings: S. cerevisiae mlh1 rad18 strain growth inhibition, stronger effect = higher value
How it was run: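 Genetically defined yeast (DNA repair-deficient) exposed to compounds; growth inhibition determined relative to vehicle.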

[7] = at 5.0 µM (retest, dose inferred, filed as 0.5)
[8] = at 50.0 µM (retest, dose inferred, filed as 5.0)

SMILES	growth inhibition [1, 7]	growth inhibition [1, 8]	growth inhibition ([1]; at 50.0 µM)	growth inhibition [2, 7]	growth inhibition [2, 8]	growth inhibition ([2]; at 50.0 µM)	growth inhibition [3, 7]	growth inhibition [3, 8]	growth inhibition ([3]; at 50.0 µM)	growth inhibition [4, 7]	growth inhibition [4, 8]	growth inhibition ([4]; at 50.0 µM)	growth inhibition [5, 7]	growth inhibition [5, 8]	growth inhibition ([5]; at 50.0 µM)	growth inhibition [6, 7]	growth inhibition [6, 8]	growth inhibition ([6]; at 50.0 µM)
O=C(CCl)Nc1cccc(Cl)c1	3% (inactive)	80% (active)	92.4% (active)	2% (inactive)	50% (inactive)	89.5% (active)	1% (inactive)	68% (inactive)	87.5% (active)	2% (inactive)	33% (inactive)	67.8% (inactive)	10% (inactive)	78% (active)	94.4% (active)	2% (inactive)	78% (active)	95% (active)
CC[C@@]1(O)C[C@H](OC2CC(N(C)C)C(OC3CC(O)C(OC4CCC(=O)C(C)O4)C(C)O3)C(C)O2)c2c(cc3c(c2O)C(=O)c2c(O)ccc(O)c2C3=O)[C@H]1C(=O)OC (some centres not stated)	95% (active) and 89% (active)	98% (active)	88.1% (active) and 91.8% (active)	95% (active) and 78% (active)	99% (active)	91.2% (active) and 93.5% (active)	95% (active) and 87% (active)	99% (active) and 98% (active)	89.8% (active) and 92.3% (active)	91% (active) and 71% (active)	97% (active)	88.7% (active) and 91.2% (active)	92% (active) and 67% (inactive)	98% (active)	89.3% (active) and 92.3% (active)	96% (active) and 80% (active)	98% (active)	88.2% (active) and 91.7% (active)
COC(=O)[C@@]12OC[C@]34[C@H]([C@@H](O)[C@@H]1O)[C@@]1(C)CC(=O)C(O)=C(C)[C@@H]1C[C@H]3OC(=O)[C@H](OC(=O)/C=C(\C)C(C)C)[C@@H]24	96% (active)	99% (active)	91.5% (active)	95% (active)	100% (active)	93.7% (active)	96% (active)	99% (active)	93% (active)	96% (active)	99% (active)	90.8% (active)	93% (active)	99% (active)	91.5% (active)	97% (active)	99% (active)	92% (active)
CC(C)NCC(O)c1ccccc1Cl (configuration not stated)	3% (inactive)	2% (inactive)	5.4% (inactive)	2% (inactive)	-2% (inactive)	-11.3% (inactive)	0% (inactive)	3% (inactive)	-3.35% (inactive)	0% (inactive)	-2% (inactive)	32.9% (inactive)	-2% (inactive)	-4% (inactive)	-6.2% (inactive)	8% (inactive)	3% (inactive)	14.1% (inactive)
COc1ccccc1[As]=O (configuration not stated)	1% (inactive)	99% (active)	99.3% (active)	-12% (inactive)	99% (active)	99.6% (active)	8% (inactive)	99% (active)	99.5% (active)	-14% (inactive)	99% (active)	98.6% (active)	12% (inactive)	99% (active)	99.2% (active)	25% (inactive)	99% (active)	99.4% (active)
S=P(S)(Oc1ccccc1)Oc1ccccc1	-10% (inactive)	25% (inactive)	56% (inactive)	-18% (inactive)	18% (inactive)	77.7% (active)	1% (inactive)	17% (inactive)	40.4% (inactive)	-11% (inactive)	20% (inactive)	92.9% (active)	-4% (inactive)	38% (inactive)	75.2% (active)	-12% (inactive)	10% (inactive)	90.2% (active)
Nc1nc(CCl)cs1	-2% (inactive)	-5% (inactive)	-2.05% (inactive) and -11.7% (inactive)	0% (inactive)	-2% (inactive)	-24.7% (inactive) and -9.55% (inactive)	1% (inactive)	-3% (inactive)	-17.6% (inactive) and -0.25% (inactive)	-7% (inactive)	-8% (inactive)	75.8% (active) and -22.8% (inactive)	-4% (inactive)	-7% (inactive)	52.4% (inactive) and 4.7% (inactive)	-2% (inactive)	-6% (inactive)	17.8% (inactive) and -17% (inactive)
C[CH2][Sn]([Cl])([CH2]C)[O][Sn]([Cl])([CH2]C)[CH2]C	6% (inactive)	90% (active)	85.2% (active)	4% (inactive)	89% (active)	96.2% (active)	6% (inactive)	94% (active)	72.2% (active)	-3% (inactive)	86% (active)	95% (active)	6% (inactive)	88% (active)	96.7% (active)	8% (inactive)	83% (active)	84.9% (active)
